Screens: PubChem, National Center for Advancing Translational Sciences (NCATS)
TDP43 rescue – rescues yeast growth from TDP-43 toxicity; TDP-43 expressing yeast growth rescue, BacTiter-Glo, 24 h; Potency, µM (series often up to 46.1 µM), actives largely listed as activators; AID 652104; hit rate 1.8% among 410,000; also: nearly all actives have a fitted effect of over 50% in size
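Readout is BacTiter-Glo luminescence of cell growth, so inhibitors register as activators. TDP-43-expressing yeast at OD600=0.02 in galactose medium, after raffinose pregrowth to mid-log, were incubated with compound for 24 hr at 30 deg C.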
Mm-Cpn inhibitor – inhibitors of Methanococcus maripaludis chaperonin TRiC (MmCpn) | hit rate 0.031% among 330,000 | AID 504842 | Potency, µM (series often up to 76.9 µM), usual class: inhibitors | purified Mm-Cpn ATPase, ADP Transcreener TR-FRET; also: nearly all actives have a fitted effect of over 80% in size
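Eu-cryptate anti-ADP/ADP-d2 competition gives a ratio inversely related to ADP. Enzyme at 25 nM was pre-exposed to compound for 10 min, then given 10 uM ATP for 30 min, 37°C throughout.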
FUS suppressor – FUS proteinopathy suppression in yeast; AID 1347120; Potency, µM (highest dose often 76.6 µM), hits mostly activators; hit rate 0.24% among 390,000; S. cerevisiae FUS-expressing, growth rescue, OD600, 24 h; also: nearly all actives have a fitted effect of over 55% in size
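Restored growth of FUS-toxic S. cerevisiae, read as 600 nm absorbance after 24 h at 30C in galactose medium (starting OD 0.005). Controls CP55940 and DMSO.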
ClpP mod – qHTS Assay for Activators of ClpP; purified B. subtilis ClpP, FRET peptide cleavage, 20 min; Potency, µM (series often up to 57.5 µM); hit rate 1.9% among 340,000; AID 651965, 2013; active = well fitted falling curve with a large enough effect; inconclusive = small, poorly fitted or top-dose-only effect; inactive = no such curve, though single readings can be large or run the other way; also: the source files actives as falling curves though it sought activators and does not explain the sign; nearly all actives have a fitted effect of over 65% in size
Target sequence (P80244 whole entry, looked up): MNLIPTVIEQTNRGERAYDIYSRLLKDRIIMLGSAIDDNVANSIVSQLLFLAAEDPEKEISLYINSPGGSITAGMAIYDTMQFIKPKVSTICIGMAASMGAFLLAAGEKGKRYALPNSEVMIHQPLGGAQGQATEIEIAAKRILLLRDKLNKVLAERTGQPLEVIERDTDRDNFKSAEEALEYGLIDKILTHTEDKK
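ClpP 10 microg/mL final, pH 8 Tris/KCl buffer with BSA, glycerol, Tween-20; compound pinned in; FRET-FV substrate; RT 20 min; Ex320/Em430; ΔFRET vs ADEP 5.8 microM, DMSO, no enzyme.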
aSyn rescue – inhibitors of alpha-synuclein toxicity in yeast. AID 652106. Yeast expressing alpha-synuclein, growth rescue, BacTiter-Glo, 24 h. hit rate 0.14% among 370,000. Potency, µM (highest dose often 46.1 µM), most hits filed as activators; also: nearly all actives have a fitted effect of over 65% in size
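Screening used galactose-induced yeast with toxic alpha-synuclein levels, exposed to compound for 24 hr at 30 deg C. Cell growth, read with BacTiter-Glo luminescence, gave the measured signal.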
Abeta rescue – A-beta toxicity reversal in yeast; yeast expressing A-beta42, growth rescue, OD600, 48 h; response scale: 0% DMSO, 100% iron-clioquinol control; Potency, µM (titrated, usually from 46.1 µM), hits mostly activators; hit rate 0.063% among 410,000; AID 1347071; also: nearly all actives have a fitted effect of over 55% in size
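Yeast growth medium received pinned compounds, then yeast cells expressing toxic A-beta were added; plates incubated at 30 C for 48 hr. Growth read as absorbance at 600 nm, normalized to DMSO and equimolar FeCl3 plus clioquinol controls.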
Numbers stand for hits; – = inactive; ? = inconclusive; · = not tested or not shown; [ ] = dose if it differs, or a comment. Most compounds without a hit are left out; they make up all but 3.6% or so of the library. Unless noted, calls follow the shape of the dose curve; as a rule, active = well fitted curve in the direction sought with a large enough effect; inconclusive = small, poorly fitted or top-dose-only effect, or another doubt; inactive = no such curve, though single readings can be large; an effect the other way counts as inactive or inconclusive.

SMILES	TDP43 rescue	Mm-Cpn inhibitor	FUS suppressor	ClpP mod	aSyn rescue	Abeta rescue
Cc1ccc(NC(=O)N2CCCC(c3ccccc3)C2)cc1 (stereo not drawn)	18µM	–	–	–	–	–
COc1ccc(-c2noc(N3CCN(c4ccc(Cl)cc4)CC3)n2)cc1OC	–	·	–	–	·	–
COC(=O)[C@]12C[C@H](CC(=O)NCCCN3CCCC3=O)C(=O)N(Cc3ccco3)C1=C[C@H](C1CCCC1)O[C@@H]2C	·	·	–	·	·	·
Cc1cc2n(n1)C(c1ccc3c(c1)OCO3)Nc1c(C)cccc1-2 (stereo not drawn)	–	–	–	–	·	–
CC(=O)Nn1cnc2c(c1=O)C1(CCCC1)Cc1ccccc1-2	–	–	–	–	–	–
Nc1nc2c(s1)CCc1c-2cnn1-c1ccccc1	–	–	–	–	11µM	–
COc1ccc(NC(=O)c2oc3ccccc3c2NC(=O)Cc2coc3ccc(C)cc23)cc1	–	·	–	–	·	–
Cc1nc(Cl)sc1C(=O)Nc1cc(F)cc(F)c1	11µM	–	–	–	–	–
O=C(Nc1nnc(SCc2ccc(F)cc2)s1)c1ccccn1	–	–	–	·	4.5µM	–
Nc1cccc(Oc2c(F)c(F)c(Oc3cccc(N)c3)c(F)c2F)c1	5.6µM	–	–	–	–	–
CCc1ccc(S(=O)(=O)c2nnn3c2nc(Nc2ccc(NC(C)=O)cc2)c2sccc23)cc1	–	·	–	–	·	–
O=[N+]([O-])c1ccc(O/N=[N+](\[O-])N2CCN(c3ncccn3)CC2)c([N+](=O)[O-])c1	·	·	·	·	–	·
CCCCC(=O)N1CCc2cc(OC)c(OC)cc2C1COc1ccc(OC)cc1 (stereo not drawn)	·	·	–	–	·	–
O=C(NCC(c1ccc2c(c1)OCO2)N1CCN(c2ccccc2)CC1)C(=O)Nc1cccc(F)c1 (stereo not drawn)	–	·	–	–	·	–
O=C(NCc1ccccc1Cl)c1ccc2c(c1)NC(=O)C(CS(=O)(=O)Cc1ccc(Cl)cc1)N2 (stereo not drawn)	–	·	–	–	·	–
CCCCOc1cccc(C(=O)N(Cc2ccc(Br)o2)C2CCS(=O)(=O)C2)c1 (stereo not drawn)	–	·	?	–	·	–
CCCCNC(=O)CC1Nc2cc(C)c(C)cc2NC1=O (stereo not drawn)	–	·	–	–	·	–
COc1cccc(-c2nn(C)c3sc(C(=O)NCc4ccco4)cc23)c1	–	–	?	22µM	–	–
Cc1onc(-c2c(F)cccc2Cl)c1C(=O)c1ccccc1	–	–	–	·	–	?
C[C@@H](NC(=O)c1nc[nH]c1C(=O)N[C@@H](Cc1ccccc1)C(=O)OC(C)(C)C)c1ccccc1	–	·	20µM	–	–	–
Cc1ccccc1Cn1cnc2ccccc2c1=O	?	–	–	–	–	–
CN1c2ccccc2SC2C(c3ccccc3)=NOC21 (stereo not drawn)	17.8µM	·	–	–	–	–
CC(CNC(=O)Cn1c(-c2cccs2)cc2cc(Cl)ccc21)c1ccccc1 (stereo not drawn)	–	·	–	25µM	·	–
Cc1cc(NC(=O)c2cc(-c3ccc(C)s3)nc3ccccc23)no1	–	–	–	–	–	–
O=C(COCc1cc(-c2cccs2)on1)N1CCN(c2cccc(Cl)c2)CC1	?	·	–	–	·	–
SMILES	TDP43 rescue	Mm-Cpn inhibitor	FUS suppressor	ClpP mod	aSyn rescue	Abeta rescue
Nc1ccccc1C(=O)Nc1cccc2ccccc12	14µM	–	–	–	–	–
O=C1C=C(/C=C/c2ccccc2)C[C@@H](c2ccc3c(c2)OCO3)C1	20µM	–	–	–	–	–
COc1ccc(CNC(=O)c2nc(S(=O)(=O)Cc3ccccc3)ncc2Cl)cc1	–	–	–	–	–	–
C=CCOc1c(Cl)cc(/C=N/O)cc1OC	–	–	–	–	–	–
CC(=O)c1cccc(NC(=O)c2nc(-c3ccccc3)n(-c3ccccc3)n2)c1	–	·	–	–	·	–
Cc1cccc(NS(=O)(=O)c2ccc(C3CCCCC3)cc2)n1	–	–	–	22.4µM	–	–
Cc1cc(C)nc(Nc2cccc(Cl)c2)n1	8.9µM	–	–	–	–	–
O=C(CSc1nccn1Cc1ccc(Cl)cc1)Nc1ccc2c(c1)OCO2	–	·	–	–	·	–
CC(C)Sc1nc2ccccc2c(=O)[nH]1	?	–	–	–	·	–
Clc1ccc(-c2csc(N/N=C/c3cccnc3)n2)c(Cl)c1	13µM	–	?	–	–	–
CCOc1ccc(-c2nonc2NC(=O)c2ccc(C)cc2)cc1OCC	–	·	–	–	·	–
Brc1cc2c(cc1Br)OCCOCCOCCO2	20µM	–	–	–	–	–
COc1c(C(=O)Nc2ccc(Br)cn2)ccc2ccccc12	–	?	–	–	–	–
CSc1nc2ccc(NS(=O)(=O)c3c(Cl)cccc3Cl)cc2s1	10µM	–	·	–	–	–
Cc1ccc(C2NC(c3ccc4c(c3)OCO4)=CC(c3cc(Br)ccc3O)N2)cc1 (stereo not drawn)	·	·	·	–	–	·
O=C(Nc1ccc(Cl)cc1)c1cc2nc(-c3ccco3)cc(C(F)(F)F)n2n1	–	–	–	14µM	–	–
COc1cccc(/C=N/n2c(N)c(S(=O)(=O)c3cccs3)c3nc4ccccc4nc32)c1	–	–	–	2.8µM	·	–
COc1ccc(OC)c(CCNC(=O)c2cc3cccc4c3n2CCS4)c1	?	·	?	32µM	·	–
O=C(Nc1ccc(F)c(F)c1)c1cc(S(=O)(=O)NC2CCCCCC2)ccc1F	?	·	–	–	·	–
Cc1onc(-c2c(Cl)cccc2Cl)c1C(=O)c1ccc(F)cc1	13µM	–	–	–	–	–
Cc1c(OCC(=O)OC(C)C)ccc2c3c(c(=O)oc12)CCC3	–	–	–	32µM	–	–
c1ccc2c(c1)[nH]c1c(N3CCN(C4CCCCC4)CC3)ncnc12	–	–	–	32µM	–	–
Nc1c(N=Nc2ccc([N+](=O)[O-])cc2)c(S(=O)(=O)O)cc2cc(S(=O)(=O)O)c(/C=C/c3ccccc3)c(O)c12	·	·	·	–	–	·
CC(=O)Nc1ccc(C2=CC(=O)C[C@H](c3ccc4c(c3)OCO4)C2)cc1	22µM	–	–	–	–	–
COc1ccc(C2=C(C)C(=NCCCN3CCN(c4cc(C)ccc4C)CC3)NS2(=O)=O)cc1	–	·	–	–	·	–
Cc1ccc(C)c(N/N=C2\CCCNC2=O)c1	20µM	–	·	–	–	–
CN(C)S(=O)(=O)c1ccc(Nc2nc(C3CC3)nc3c2nnn3Cc2ccccc2Cl)cc1	–	–	–	32µM	–	–
COc1ccccc1-c1cccc([C@@H]2C[C@H]3[C@H](CON3C)CN2Cc2cc(Cl)cc(Cl)c2)c1	–	·	–	–	–	–
COC(=O)C1=C(C(=O)OC)[C@]2([C@@H]3C/C=C\CN[C@@H](Cc4ccccc4)C(=O)N3Cc3ccccc3)C=C[C@H]1O2	·	·	·	–	·	·
COc1cccc(CSc2nc3cc(OC)c(OC)cc3c3nc(CCn4nc(C)cc4C)nn23)c1	–	·	–	–	·	–
